HEK cytotox: HEK 293 cell cytotoxicity | HEK 293 viability, ATP luminescence (CellTiter-Glo), 48-72 h | Potency, µM (doses to about 115 µM), without a hit: at the top dose activity change, negative = cytotoxicity, usual class: inhibitors | hit rate 6.6% among 94,000 | AID 1345083; further: nearly all actives have a fitted effect of over 60% in size
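Read-out: CellTiter-Glo ATP luminescence. Cells: HEK 293, 250 cells/well. Exposure: 48 or 72 hr, 37 degree Celsius.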
FLuc inh: blocks purified firefly luciferase enzyme activity; P08659; purified P. pyralis luciferase, luminescence, biochemical; Potency, µM (series often up to 115 µM), actives largely listed as inhibitors; hit rate 2.5% among 76,000; AID 1347043; further: nearly all actives have a fitted effect of over 65% in size
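Purified 10nM P. pyralis luciferase with 10uM D-luciferin and 10uM ATP in 50mM Tris acetate pH 7.5, 10mM Mg acetate, 0.01% Tween-20, 0.05% BSA. qHTS titration; luminescence read by CCD imager.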
NIH3T3 tox: kills NIH 3T3 cells; Potency, µM (highest dose often 96.7 µM), without a hit: top-dose activity change, negative = cytotoxicity, actives largely listed as inhibitors; NIH 3T3 viability, CellTiter-Glo ATP luminescence, 48-72 h; hit rate 4.3% among 94,000; further: nearly all actives have a fitted effect of over 55% in size
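Cytotoxicity is measured as loss of cellular ATP: NIH 3T3 cells (400/well) are exposed to compound for 48 or 72 hr at 37 °C, then CellTiter-Glo luminescence is imaged after 10 min at room temperature.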
hNpr1 antagonist: blocks ANP-stimulated signaling of human Npr1 receptor. P16066. HEK293 hNpr1 GloSensor cGMP, ANP-stimulated luminescence. Potency, µM (doses to about 46.3 µM), for inactives: top-dose activity change, negative = inhibition, usual class: inhibitors. hit rate 1.6% among 76,000. AID 1347048; calls by dose curve; further: nearly all actives have a fitted effect of over 60% in size
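HEK293 cells stably expressing human Npr1 and cGMP GloSensor pGS-40F, loaded 2 h with 2% GloSensor reagent, given compound 30 min at room temperature. Luminescence read before and 20 min after 0.1 nM hNppA.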
* marks the source's active call; other numbers are inactive results; [ ] = another dose, or the depositor's remark. This is a sample that favours compounds with a hit; in the whole collection about 11% have one here. Unless noted, the call rests on the fitted dose curve; in most records, active means well fitted curve in the direction sought with a large enough effect; inconclusive means small, poorly fitted or top-dose-only effect, or another doubt; inactive means no such curve, though single readings can be large; an effect the other way counts as inactive or inconclusive. On the % scale 0 is the no-effect control and ±100 the full control effect; potency means the concentration at half of the fitted maximal effect.

For c1ccc(-c2cnc(Nc3ccncc3)c3c2CCO3)cc1 the results were HEK cytotox 79.4µM*, FLuc inh 28.2µM*, NIH3T3 tox 44.7µM* and hNpr1 antagonist 25.1µM*.
Screening CN1CCN(C(=O)C2CCCN(c3ccnc4ccnn34)C2)CC1 (stereo not given) returned HEK cytotox -5.4% and NIH3T3 tox -23.6%.
Screening C1=CC[C@H]2CN(c3nccc(-c4ccccn4)n3)C[C@H]2C1 returned HEK cytotox 44.7µM*, FLuc inh inactive, NIH3T3 tox inconclusive and hNpr1 antagonist -12.8%.
`O=C1COCC2(CN1Cc1ccccc1)CN(C(=O)c1ccc(F)c(Cl)c1)C2` gave HEK cytotox -5.2%[172 µM], FLuc inh inactive, NIH3T3 tox 89.1µM* and hNpr1 antagonist 1.9%[70.6 µM].
Cc1ccc(-n2nc(C)c([C@@H]3C=C[C@@H](NCc4ccc(F)cc4)C3)c2C)cc1Cl was read as HEK cytotox 31.6µM*, FLuc inh 44.7µM*, NIH3T3 tox inconclusive and hNpr1 antagonist -30.5%[70.6 µM].
O=C(NCC1CC1)c1cc(-c2cccs2)c2cccn2n1 was read as HEK cytotox 70.8µM* and NIH3T3 tox inconclusive.
For CCc1ccc(CNC(=O)CCC2CCCN(S(=O)(=O)c3ccccc3C)C2)cc1 (stereo not given) the results were HEK cytotox 39.8µM*, FLuc inh inactive, NIH3T3 tox inconclusive and hNpr1 antagonist -25.7%.
Screening Cc1ccccc1C(=O)N1CCCN(c2ccc3nnc(C)n3n2)CC1 returned HEK cytotox -1.8% and NIH3T3 tox -9.8%.
For CNC(=O)[C@@H]1[C@H]2CN(Cc3ccccn3)CCN2C[C@H]1c1ccccc1 the results were HEK cytotox inconclusive and NIH3T3 tox -33.8%.
CCN1C(=O)CN(C(=O)c2cccs2)CC12CCOCC2 was read as HEK cytotox -12.2% and NIH3T3 tox -22.0%.
For Cc1oc2c(c1C(=O)NCCCN1CCCC1=O)CN(Cc1cccc(F)c1)CC2 the results were HEK cytotox inconclusive, FLuc inh inconclusive, NIH3T3 tox -24.8% and hNpr1 antagonist 5.6%.
O=c1cc(N2CCOCC2)oc2c(NCc3ccc(F)cc3)nccc12 was read as HEK cytotox inconclusive, FLuc inh inactive, NIH3T3 tox 25.1µM* and hNpr1 antagonist 3.9%[70.6 µM].
Screening CNC(=O)c1cc(C2CC2)nc2onc(C3CCCN3C(=O)c3ccc(F)cc3)c12 (stereo not given) returned HEK cytotox -16.1% and NIH3T3 tox -15.6%.
`Cc1nn(CCC#N)c(C)c1[C@@H]1C=C[C@@H](NS(=O)(=O)c2cccs2)C1` gave HEK cytotox -9.2%[172 µM], FLuc inh inactive, NIH3T3 tox 44.7µM* and hNpr1 antagonist -3.1%[70.6 µM].
For Cn1nc(-c2ccncc2)cc1NC(=O)C1CC1 the results were HEK cytotox -0.6%[172 µM] and NIH3T3 tox -20.9%[138 µM].
COc1cc(OC)cc(C(=O)N2CCC(Cc3nc(-c4ccccc4)no3)CC2)c1 was read as HEK cytotox inconclusive, FLuc inh inactive, NIH3T3 tox inconclusive and hNpr1 antagonist inconclusive.
Screening COc1ccc(-c2noc([C@@H]3C[C@@H](O)CN3Cc3ccc(C)cc3)n2)cc1 returned HEK cytotox inconclusive, FLuc inh inconclusive, NIH3T3 tox -9.4%[174 µM] and hNpr1 antagonist -0.4%[70.6 µM].
Screening CCOc1ccc2c(n1)CCN(C(=O)c1ccc(C)cc1)C2 returned HEK cytotox -8.2%, FLuc inh inactive, NIH3T3 tox -19.9% and hNpr1 antagonist -10.7%.
`CC(C)(C)C(=O)N1CCCN(Cc2ccc3c(c2)OCO3)c2ccccc21` gave HEK cytotox inconclusive, FLuc inh inactive, NIH3T3 tox inconclusive and hNpr1 antagonist -19.3%.
Screening O=C(NCc1cccnc1)C1CCN(C(=O)c2ncn3c2COC(c2ccc(F)cc2)C3)CC1 (stereo not given) returned HEK cytotox -3.7%, FLuc inh inconclusive, NIH3T3 tox inactive and hNpr1 antagonist -2.0%.
For COc1cc(CNC(=O)c2cc(-c3ccc(Cl)cc3Cl)nc3c2cnn3C)cc(OC)c1 the results were HEK cytotox 44.7µM* and NIH3T3 tox inconclusive.
COc1cccc(CNC(=O)C2CN(C3CCCCC3)C(=O)N2)c1 (stereo not given) was read as HEK cytotox -12.4%[172 µM] and NIH3T3 tox -8.8%[138 µM].
